# KB-3-1 tox: kills parental KB-3-1 adenocarcinoma cells; AID 1347075; actives 1.4% (n = 400,000); KB-3-1 viability, CellTiter-Glo ATP luminescence, 72 h; Potency, µM (highest dose often 46.1 µM), usual class: cytotoxic; also: % is scaled to controls: 0 for no effect and ±100 for the full control effect; nearly all actives have a fitted effect of over 60% in size
#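 Parental KB-3-1 viability, qHTS format: 72 h compound exposure, 37 °C; CellTiter-Glo; media-only wells and DMSO plates as controls; concentration-effect fits on corrected data.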
# MCF10A rerep: induces DNA re-replication in MCF 10a normal breast cells; AID 624296; Potency, µM (series often up to 46.1 µM), for inactives: at the top dose activity, positive = re-replication, usual class: activators; MCF 10A DNA re-replication, Hoechst nuclear intensity, 48 h; actives 2.9% (n = 350,000); also: % of control where 0% means no effect; nearly all actives have a fitted effect of over 50% in size
# SW480 rereplic: induces DNA re-replication in SW480 colon adenocarcinoma cells; Potency, µM (top dose mostly 46.1 µM), inactives show at the top dose re-replication activation, most hits filed as activators; AID 624297; SW480 DNA re-replication, Hoechst DNA content imaging, 48 h; actives 1.8% (n = 340,000); also: % of control where 0% means no effect; nearly all actives have a fitted effect of over 55% in size
#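 Image-based read-out: total Hoechst fluorescence of nuclei (405 nm excitation, 500-530 nm emission), with hits raising the fraction of high-intensity nuclei. SW480 colon cells incubated 48 hr with compounds at 37 C.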
# ELG1 repair inh: inhibitors of ELG1-dependent DNA repair in HEK293T cells; actives 2.3% (n = 330,000); Potency, µM (series often up to 46.1 µM), without a hit: top-dose activity change, negative = inhibition, hits mostly inhibitors; HEK293T ELG1-luciferase reporter, luminescence, 16 h; DNA damage induced by 5-fluorouridine; also: % is scaled to controls: 0 for no effect and ±100 for the full control effect; nearly all actives have a fitted effect of over 55% in size
#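 In this reporter screen, reduction of luminescence relative to DMSO vehicle indicated activity. Compounds and 5-fluorouridine were added together to 2,000 cells per well, incubated for 16 hr at 37 °C, then developed with ONE-Glo.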
# KB-V1 cytotox: KB-V1 MDR subline cytotoxicity; KB-V1 MDR cells viability, CellTiter-Glo, 72 h; Potency, µM (highest dose often 46.1 µM), actives largely listed as cytotoxic; actives 3.4% (n = 400,000); also: % is scaled to controls: 0 for no effect and ±100 for the full control effect; nearly all actives have a fitted effect of over 60% in size
#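 KB-V1, DMEM (no phenol red) + 10% FBS; cpd pin-transferred, titration series; 72 h, 37 degrees C; CellTiter-Glo, luminescence. Data normalized, curve-fit.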
# * hit, by the source's call; i = inactive; ? = inconclusive; / = no result given; [ ] = dose if it differs, or a comment. Rows were chosen to be rich in hits. Some 8.1% of all compounds tested hit in one or more screens of this group. Calls follow the shape of the dose curve; as a rule, active = well fitted curve in the direction sought with a large enough effect; inconclusive = small, poorly fitted or top-dose-only effect, or another doubt; inactive = no such curve, though single readings can be large; an effect the other way counts as inactive or inconclusive. Potency is read from the fitted curve at half-maximal effect.
SMILES,KB-3-1 tox,MCF10A rerep,SW480 rereplic,ELG1 repair inh,KB-V1 cytotox
CC(=O)c1cccc(NC(=O)c2ccc(-c3ccccc3[N+](=O)[O-])o2)c1,i,18.4µM*,-1.7%,?,?
CN(Cc1ccccc1)C(=O)c1ccc(NC(=O)Cc2ccc(NC(=O)C3CCN(C(=O)C4CCCC4)CC3)cc2)cc1,i,-31.2%,-25.8%[9.22 µM],/,i
CCOc1cc(N2CCOCC2)c(OCC)cc1NC(=O)c1nc2nc(C)cc(C)n2n1,i,1.8%,-1.7%,7.94µM*,i
CC(C)(C)c1ccc(OCC(O)CN2CCc3ccccc3C2)cc1 (stereo not given),i,5.7%,2.0%,/,i
CCOC(=O)N1CCN(C(=O)CS(=O)(=O)c2cn(Cc3ccccc3C)c3ccccc23)CC1,i,1.7%,0.4%,9.2µM*,?
O=C(C[n+]1cccc(Br)c1)c1cccc([N+](=O)[O-])c1,i,/,/,/,i
COc1cc(NCc2ccccc2O)c2ncccc2c1,i,20.6µM*,8.8%,12.9%,i
CCOC(=O)c1c(-c2cccs2)csc1NC(=O)C(C)(C)C,i,13µM*,-4.1%,?,14.6µM*
COc1ccc(NC(=O)CCl)cn1,/,/,/,-14.2%,/
COc1cccc(CN(C)C[C@H]2OCc3cnnn3CCCC(=O)N([C@@H](C)CO)C[C@@H]2C)c1,i,/,/,/,i
O=S(=O)(c1cccc(F)c1)N1CCN(c2nc(-c3cccnc3)nc3ccccc23)CC1,?,?,-17.3%,10.3µM*,?
CCOc1ccc(C2=Nc3ccc(Br)cc3C(c3ccc(N4CCOCC4)cc3)=NN2)cc1,i,12.0%,3.8%,?,i
Brc1ccc2oc3c(N4CCOCC4)ncnc3c2c1,i,11.6%,-4.2%,?,16.4µM*
CCN(CC)S(=O)(=O)c1ccc(N2CCOCC2)c(NC(=O)c2ccc(F)cc2)c1,i,-0.1%,-4.8%,?,?
CCNC(=O)/C(C#N)=C/c1c(N2CCN(c3cccc(Cl)c3)CC2)nc2c(C)cccn2c1=O,i,-14.8%,-12.9%,-11.7%,i
O=C1/C(=N\S(=O)(=O)c2cccs2)C([n+]2ccc(CCCc3ccccc3)cc2)=C([O-])c2ccccc21,i,11.0%,?,13µM*,?
Cc1cccc(NC(=O)c2cc3c(=O)n(Cc4cccnc4)ccc3nc2C)c1,i,/,/,/,i
CC(=O)N1CCc2c(sc3c2c(=O)n(CCc2ccccc2)c(=O)n3CC(=O)Nc2ccc(C)c(F)c2)C1,i,/,/,/,i
CCOC(=O)c1cnn2c(C(F)(F)F)cc(-c3ccc(Br)cc3)nc12,i,/,/,/,i
COc1ccc(/C=C/C(=O)NC(=S)NNC(=O)c2c(-c3ccccc3)noc2C)cc1,?,-5.9%,5.6%,0.5%,7.31µM*
O=C(Nc1cccc(F)c1)c1ccc(S(=O)(=O)NCC2CCCO2)cc1 (stereo not given),i,4.9%,20.1%,?,16.4µM*
Cc1ccc(C(=O)NC(=S)Nc2ccc(N3CCOCC3)cc2)cc1C,i,14.4%,-30.5%,10.3µM*,?
COc1cccc(-c2nnc(NC(C)=O)o2)c1,i,-0.8%,-1.1%,?,i
COc1ccc(N2C3=C(C(=O)CC(C)(C)C3)C(c3ccccc3OC)C3=C2CC(C)(C)CC3=O)cc1,i,16.4µM*,18.4µM*,?,?
COc1ccc(CNC(=O)CCCn2ccc3cc(S(=O)(=O)N4CCCC4)ccc32)cc1,?,20.6µM*,7.31µM*,?,?
SMILES,KB-3-1 tox,MCF10A rerep,SW480 rereplic,ELG1 repair inh,KB-V1 cytotox
N#Cc1nc(Nc2cc(F)cc(F)c2)c2ncn(CCO)c2n1,14.6µM*,/,/,/,?
FC(F)(F)c1cc(-c2ccccc2)nc(NC2CCCC2)n1,i,7.31µM*,12.2%,1.8%,i
Cn1cc(S(=O)(=O)Nc2cccc3ccccc23)c(=O)n(C)c1=O,i,-4.9%,-11.0%,9.6%,i
C=C(C)Cn1c(SCCCO)nc2c1c(=O)[nH]c(=O)n2C,i,-5.1%,0.6%,8.9%,i
O=C(c1ccccc1)c1ccc(NCCCn2ccnc2)c([N+](=O)[O-])c1,?,24.8%,-5.0%,-11.6%,5.17µM*
C=CC[C@@H](CC(=O)N(CCO)Cc1ccccc1)C(=O)N[C@H](COC(=O)[C@@H](CC=C)Cc1ccc(F)cc1)Cc1c[nH]c2ccccc12,?,?,-0.3%,20.6µM*,?
O=C(Nc1ccc([N+](=O)[O-])cc1Cl)c1cc(Br)ccc1O,2.31µM*,/,/,/,1.84µM*
CCOc1ccc(CCNC(=O)COC(=O)CNS(=O)(=O)c2ccc(NC(C)=O)cc2)cc1OCC,i,-0.2%,6.2%,9.4%,i
CCCn1cc(S(=O)(=O)c2ccc(OC)cc2)c(=O)c2cc(F)c(N3CCCCCC3)cc21,i,/,/,/,?
Cn1c(N2CCN(S(=O)(=O)c3ccc(F)cc3)CC2)nc2ccccc21,i,17.0%,3.1%,?,?
CCOc1ccc(CNC(=O)C2CCCN(c3nn4cc(-c5ccc(OC)cc5)nc4s3)C2)cc1 (stereo not given),i,/,/,/,i
COc1cc(/C=C/C(=O)OCC(=O)Nc2ccc(NC(C)=O)cc2)cc(S(=O)(=O)N2CCc3ccccc32)c1OC,i,-7.5%,-26.0%[1.84 µM],20.6µM*,i
CCOC(=O)Cc1csc(NC(=O)COc2ccc(N(C)S(=O)(=O)c3ccc(C)cc3)cc2)n1,i,17.1%,-2.9%,18.4µM*,i
C[C@H](CO)N1C[C@H](C)[C@@H](CN(C)S(=O)(=O)c2ccc(Cl)cc2)Oc2ccc(NS(=O)(=O)c3ccccc3)cc2CC1=O,i,6.2%,-4.1%,-3.2%,?
CCOC(=O)c1c(-c2cccs2)csc1NC(C)=O,i,12.8%,-9.2%,-5.3%,i
CCOc1ccc(N(Cc2cc3cc(OC)ccc3[nH]c2=O)S(C)(=O)=O)cc1,i,-0.6%,-13.2%,0.0%,14.6µM*
Cc1c(C(C)NC(=O)c2cc(COc3cccc4cnccc34)on2)cnn1C (stereo not given),20.6µM*,2.6%,-15.2%,3.66µM*,?
COc1ccc(Nc2c(-c3ccc(C)o3)nc3cc(C)ccn23)cc1,23.1µM*,/,/,/,i
Cc1nn(CCC#N)c(N)c1C1(O)C(=O)Nc2c(Cl)cc(Cl)cc21 (stereo not given),i,?,?,11.8%,i
Cc1ccc2[nH]c3ccccc3c(=O)c2c1,i,16.4µM*,?,?,i
C=CCn1c(COc2ccc(F)cc2)nnc1SC(C)C(=O)NCC1CCCO1 (stereo not given),i,13.0%,-48.2%,-14.3%,?
